Measurements: ChEMBL document CHEMBL2218924, “A broad activity screen in support of a chemogenomic map for kinase signalling research and drug discovery” (Biochem J, 2013)

Assays:
[1] = biological target: T1, Ephrin type-B receptor 1 (Homo sapiens) (UniProt P54762); details: at 10 µM
T1 sequence (whole entry): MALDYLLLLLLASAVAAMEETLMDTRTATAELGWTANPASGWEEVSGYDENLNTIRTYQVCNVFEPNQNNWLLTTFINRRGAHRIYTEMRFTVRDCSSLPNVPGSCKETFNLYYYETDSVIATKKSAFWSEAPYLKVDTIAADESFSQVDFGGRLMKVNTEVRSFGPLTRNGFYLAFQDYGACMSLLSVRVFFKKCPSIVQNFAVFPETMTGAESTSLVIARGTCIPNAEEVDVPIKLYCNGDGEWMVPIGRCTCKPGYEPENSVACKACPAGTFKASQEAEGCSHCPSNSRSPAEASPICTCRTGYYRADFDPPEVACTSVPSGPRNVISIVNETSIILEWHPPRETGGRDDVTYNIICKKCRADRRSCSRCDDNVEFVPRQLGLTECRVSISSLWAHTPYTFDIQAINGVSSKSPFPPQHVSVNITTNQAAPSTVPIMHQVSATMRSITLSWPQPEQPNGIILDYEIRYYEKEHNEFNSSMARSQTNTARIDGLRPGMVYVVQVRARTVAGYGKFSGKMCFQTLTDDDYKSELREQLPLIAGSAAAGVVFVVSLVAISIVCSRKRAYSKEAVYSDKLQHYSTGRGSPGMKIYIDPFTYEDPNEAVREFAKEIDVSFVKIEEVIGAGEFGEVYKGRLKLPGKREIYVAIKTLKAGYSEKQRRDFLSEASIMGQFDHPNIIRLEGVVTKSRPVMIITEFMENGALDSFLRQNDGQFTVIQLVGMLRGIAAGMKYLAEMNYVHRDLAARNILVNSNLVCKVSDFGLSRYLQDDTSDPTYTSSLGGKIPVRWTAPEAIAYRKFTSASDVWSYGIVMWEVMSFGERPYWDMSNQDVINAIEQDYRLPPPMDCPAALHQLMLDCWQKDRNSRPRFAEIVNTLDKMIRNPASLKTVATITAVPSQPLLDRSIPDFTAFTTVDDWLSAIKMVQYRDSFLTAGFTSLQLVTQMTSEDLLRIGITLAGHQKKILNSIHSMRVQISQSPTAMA

[2] = biological target: T2, Ephrin type-B receptor 2 (Homo sapiens) (UniProt P29323); details: at 1 µM
T2 sequence (whole entry): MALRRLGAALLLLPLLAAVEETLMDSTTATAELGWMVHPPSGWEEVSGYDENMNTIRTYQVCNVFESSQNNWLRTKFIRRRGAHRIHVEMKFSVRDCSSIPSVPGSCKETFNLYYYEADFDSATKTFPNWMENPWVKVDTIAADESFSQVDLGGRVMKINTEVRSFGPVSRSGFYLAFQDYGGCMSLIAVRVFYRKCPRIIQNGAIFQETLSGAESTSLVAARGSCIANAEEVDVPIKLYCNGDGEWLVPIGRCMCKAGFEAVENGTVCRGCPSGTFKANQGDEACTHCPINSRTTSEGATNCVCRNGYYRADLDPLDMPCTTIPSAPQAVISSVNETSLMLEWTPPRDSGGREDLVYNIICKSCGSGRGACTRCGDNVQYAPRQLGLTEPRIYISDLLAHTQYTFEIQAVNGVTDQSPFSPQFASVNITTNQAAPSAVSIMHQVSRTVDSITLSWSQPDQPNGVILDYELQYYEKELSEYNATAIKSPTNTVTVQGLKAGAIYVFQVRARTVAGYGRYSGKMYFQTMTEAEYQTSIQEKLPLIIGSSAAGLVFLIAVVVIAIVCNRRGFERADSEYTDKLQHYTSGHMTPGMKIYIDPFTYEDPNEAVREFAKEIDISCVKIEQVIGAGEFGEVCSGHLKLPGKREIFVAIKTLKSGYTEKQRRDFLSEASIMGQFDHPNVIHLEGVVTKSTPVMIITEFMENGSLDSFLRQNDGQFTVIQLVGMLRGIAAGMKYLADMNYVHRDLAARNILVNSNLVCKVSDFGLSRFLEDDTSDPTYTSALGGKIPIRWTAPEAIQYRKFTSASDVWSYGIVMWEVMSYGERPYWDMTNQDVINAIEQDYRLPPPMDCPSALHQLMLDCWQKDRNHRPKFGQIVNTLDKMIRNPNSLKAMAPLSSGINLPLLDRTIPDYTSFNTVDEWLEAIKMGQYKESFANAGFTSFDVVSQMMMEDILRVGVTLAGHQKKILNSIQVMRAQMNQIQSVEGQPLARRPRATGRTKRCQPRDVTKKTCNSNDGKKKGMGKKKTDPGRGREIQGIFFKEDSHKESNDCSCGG

[3] = biological target: T2, Ephrin type-B receptor 2 (Homo sapiens); details: at 10 µM
[4] = biological target: T3, Ephrin type-B receptor 3 (Homo sapiens) (UniProt P54753); details: at 1 µM
T3 sequence (whole entry): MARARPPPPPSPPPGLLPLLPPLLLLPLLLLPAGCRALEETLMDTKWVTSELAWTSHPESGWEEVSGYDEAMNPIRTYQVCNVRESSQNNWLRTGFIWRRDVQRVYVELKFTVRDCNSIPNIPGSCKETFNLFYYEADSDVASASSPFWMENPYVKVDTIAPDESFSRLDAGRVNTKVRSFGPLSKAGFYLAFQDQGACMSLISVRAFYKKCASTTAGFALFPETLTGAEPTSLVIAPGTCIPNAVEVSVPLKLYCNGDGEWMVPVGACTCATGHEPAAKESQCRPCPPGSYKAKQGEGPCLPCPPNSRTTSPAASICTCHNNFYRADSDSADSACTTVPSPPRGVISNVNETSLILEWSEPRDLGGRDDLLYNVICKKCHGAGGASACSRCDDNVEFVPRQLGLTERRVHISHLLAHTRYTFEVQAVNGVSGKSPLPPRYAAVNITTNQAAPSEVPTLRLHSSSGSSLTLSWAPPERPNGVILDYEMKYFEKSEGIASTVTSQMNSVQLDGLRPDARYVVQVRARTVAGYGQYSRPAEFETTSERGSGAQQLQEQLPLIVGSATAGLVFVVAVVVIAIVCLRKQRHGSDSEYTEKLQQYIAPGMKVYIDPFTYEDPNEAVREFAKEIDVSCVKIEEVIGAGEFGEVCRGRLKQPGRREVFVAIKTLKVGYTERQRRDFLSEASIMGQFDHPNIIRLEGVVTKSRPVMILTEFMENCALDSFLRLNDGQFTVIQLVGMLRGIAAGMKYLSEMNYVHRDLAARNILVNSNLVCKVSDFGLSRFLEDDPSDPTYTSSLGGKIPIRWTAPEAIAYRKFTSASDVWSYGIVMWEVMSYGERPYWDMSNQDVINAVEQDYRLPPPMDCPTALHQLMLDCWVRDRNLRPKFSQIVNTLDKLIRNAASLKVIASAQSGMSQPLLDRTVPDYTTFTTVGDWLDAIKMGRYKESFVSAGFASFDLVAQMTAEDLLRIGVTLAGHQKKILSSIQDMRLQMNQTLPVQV

[5] = biological target: T3, Ephrin type-B receptor 3 (Homo sapiens); details: at 10 µM
[6] = biological target: T4, Ephrin type-B receptor 4 (Homo sapiens) (UniProt P54760); details: at 1 µM
T4 sequence (whole entry): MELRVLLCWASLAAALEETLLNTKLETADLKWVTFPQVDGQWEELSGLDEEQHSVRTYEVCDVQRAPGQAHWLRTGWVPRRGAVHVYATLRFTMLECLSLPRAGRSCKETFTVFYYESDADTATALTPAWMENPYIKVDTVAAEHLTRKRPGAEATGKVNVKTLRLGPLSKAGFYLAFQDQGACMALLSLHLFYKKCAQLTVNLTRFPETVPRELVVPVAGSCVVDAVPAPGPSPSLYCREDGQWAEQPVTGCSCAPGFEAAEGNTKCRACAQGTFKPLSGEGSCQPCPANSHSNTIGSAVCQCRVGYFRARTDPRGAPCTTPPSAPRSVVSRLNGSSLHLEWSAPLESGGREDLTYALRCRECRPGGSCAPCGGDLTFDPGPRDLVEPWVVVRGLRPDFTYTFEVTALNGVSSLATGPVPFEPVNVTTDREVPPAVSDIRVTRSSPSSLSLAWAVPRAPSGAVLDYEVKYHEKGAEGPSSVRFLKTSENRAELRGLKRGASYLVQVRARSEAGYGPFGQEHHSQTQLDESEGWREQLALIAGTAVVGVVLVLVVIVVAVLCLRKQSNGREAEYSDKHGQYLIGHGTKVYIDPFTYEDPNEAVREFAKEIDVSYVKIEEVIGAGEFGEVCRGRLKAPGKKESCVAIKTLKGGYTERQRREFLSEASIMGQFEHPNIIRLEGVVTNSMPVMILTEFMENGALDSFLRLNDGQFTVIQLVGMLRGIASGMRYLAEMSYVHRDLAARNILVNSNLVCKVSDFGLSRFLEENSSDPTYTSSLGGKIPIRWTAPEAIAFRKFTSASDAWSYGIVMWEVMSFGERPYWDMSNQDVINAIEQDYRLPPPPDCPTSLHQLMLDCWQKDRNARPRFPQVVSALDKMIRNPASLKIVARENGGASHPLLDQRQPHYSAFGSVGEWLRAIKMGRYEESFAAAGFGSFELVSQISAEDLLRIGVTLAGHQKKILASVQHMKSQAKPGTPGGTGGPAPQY

[7] = biological target: T4, Ephrin type-B receptor 4 (Homo sapiens); details: at 10 µM
[8] = biological target: Receptor tyrosine-protein kinase erbB-4 (Homo sapiens) (UniProt Q15303); details: at 1 µM
Sequence of Receptor tyrosine-protein kinase erbB-4 (Homo sapiens) (Q15303 whole entry): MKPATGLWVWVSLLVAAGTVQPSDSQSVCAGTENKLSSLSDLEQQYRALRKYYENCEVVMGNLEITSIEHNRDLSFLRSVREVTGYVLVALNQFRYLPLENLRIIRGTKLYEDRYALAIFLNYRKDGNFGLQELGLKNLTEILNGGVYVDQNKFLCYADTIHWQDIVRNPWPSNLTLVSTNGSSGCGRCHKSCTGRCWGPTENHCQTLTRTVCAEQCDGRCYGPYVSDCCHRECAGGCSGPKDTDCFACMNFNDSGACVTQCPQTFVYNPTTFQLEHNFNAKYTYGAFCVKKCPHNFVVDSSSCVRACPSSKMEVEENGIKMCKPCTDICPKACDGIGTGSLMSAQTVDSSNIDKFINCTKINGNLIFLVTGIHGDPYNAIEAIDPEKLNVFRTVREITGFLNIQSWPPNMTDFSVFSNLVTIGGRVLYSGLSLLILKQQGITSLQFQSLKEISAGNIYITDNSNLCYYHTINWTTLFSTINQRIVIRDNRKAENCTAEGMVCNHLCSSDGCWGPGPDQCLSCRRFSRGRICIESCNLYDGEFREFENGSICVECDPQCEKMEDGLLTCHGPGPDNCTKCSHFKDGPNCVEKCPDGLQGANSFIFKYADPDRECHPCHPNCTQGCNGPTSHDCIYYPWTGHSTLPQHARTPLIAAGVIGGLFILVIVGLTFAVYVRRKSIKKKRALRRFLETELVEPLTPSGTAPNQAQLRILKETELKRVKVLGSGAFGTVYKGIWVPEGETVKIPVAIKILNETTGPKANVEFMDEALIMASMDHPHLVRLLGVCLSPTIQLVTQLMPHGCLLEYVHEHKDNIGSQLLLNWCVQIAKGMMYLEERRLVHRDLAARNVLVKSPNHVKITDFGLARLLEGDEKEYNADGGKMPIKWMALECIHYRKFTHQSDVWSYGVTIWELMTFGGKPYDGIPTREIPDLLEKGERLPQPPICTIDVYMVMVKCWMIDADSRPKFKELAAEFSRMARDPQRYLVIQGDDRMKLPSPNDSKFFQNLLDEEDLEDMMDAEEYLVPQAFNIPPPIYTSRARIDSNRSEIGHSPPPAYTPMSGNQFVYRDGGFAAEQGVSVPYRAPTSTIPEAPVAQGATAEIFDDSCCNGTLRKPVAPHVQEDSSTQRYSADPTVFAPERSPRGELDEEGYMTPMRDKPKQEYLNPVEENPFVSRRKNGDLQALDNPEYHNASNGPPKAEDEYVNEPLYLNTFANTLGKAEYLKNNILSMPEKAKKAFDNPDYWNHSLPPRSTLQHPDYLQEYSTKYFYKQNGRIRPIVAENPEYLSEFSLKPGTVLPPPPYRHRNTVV

[9] = biological target: Receptor tyrosine-protein kinase erbB-4 (Homo sapiens) (UniProt Q15303); details: at 10 µM
[10] = biological target: Focal adhesion kinase 1 (Homo sapiens) (UniProt Q05397); details: at 1 µM
Sequence of Focal adhesion kinase 1 (Homo sapiens) (Q05397 2-1052 limits assumed): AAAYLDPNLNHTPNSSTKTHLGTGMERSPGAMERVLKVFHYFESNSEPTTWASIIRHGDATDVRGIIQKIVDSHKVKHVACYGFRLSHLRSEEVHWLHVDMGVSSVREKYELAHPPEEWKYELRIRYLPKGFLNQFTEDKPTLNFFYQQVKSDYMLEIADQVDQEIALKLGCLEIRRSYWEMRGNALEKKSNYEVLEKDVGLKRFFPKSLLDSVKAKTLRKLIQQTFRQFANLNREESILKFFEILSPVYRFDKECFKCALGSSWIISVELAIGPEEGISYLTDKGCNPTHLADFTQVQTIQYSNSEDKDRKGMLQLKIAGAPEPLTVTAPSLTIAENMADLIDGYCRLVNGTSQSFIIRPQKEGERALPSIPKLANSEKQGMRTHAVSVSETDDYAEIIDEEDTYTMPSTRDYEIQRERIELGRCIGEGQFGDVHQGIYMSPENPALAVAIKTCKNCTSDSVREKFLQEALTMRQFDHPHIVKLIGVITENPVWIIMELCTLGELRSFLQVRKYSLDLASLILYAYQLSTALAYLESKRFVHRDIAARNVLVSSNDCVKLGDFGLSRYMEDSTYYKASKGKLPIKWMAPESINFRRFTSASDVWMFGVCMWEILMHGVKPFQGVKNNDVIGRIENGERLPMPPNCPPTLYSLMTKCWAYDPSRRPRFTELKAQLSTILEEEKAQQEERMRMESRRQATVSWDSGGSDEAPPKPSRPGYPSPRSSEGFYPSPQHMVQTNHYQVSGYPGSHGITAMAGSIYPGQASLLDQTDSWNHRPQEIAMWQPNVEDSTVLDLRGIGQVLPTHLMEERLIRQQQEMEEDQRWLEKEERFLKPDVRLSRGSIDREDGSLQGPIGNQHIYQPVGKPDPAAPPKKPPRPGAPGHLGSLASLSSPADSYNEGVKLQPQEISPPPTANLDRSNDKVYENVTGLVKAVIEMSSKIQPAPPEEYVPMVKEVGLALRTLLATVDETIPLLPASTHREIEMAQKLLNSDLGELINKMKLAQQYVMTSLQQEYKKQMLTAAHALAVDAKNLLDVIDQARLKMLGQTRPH

[11] = biological target: Focal adhesion kinase 1 (Homo sapiens) (UniProt Q05397); details: at 10 µM
[12] = biological target: Fibroblast growth factor receptor 1 (Homo sapiens) (UniProt P11362); details: at 1 µM
Sequence of Fibroblast growth factor receptor 1 (Homo sapiens) (P11362 22-822 limits assumed): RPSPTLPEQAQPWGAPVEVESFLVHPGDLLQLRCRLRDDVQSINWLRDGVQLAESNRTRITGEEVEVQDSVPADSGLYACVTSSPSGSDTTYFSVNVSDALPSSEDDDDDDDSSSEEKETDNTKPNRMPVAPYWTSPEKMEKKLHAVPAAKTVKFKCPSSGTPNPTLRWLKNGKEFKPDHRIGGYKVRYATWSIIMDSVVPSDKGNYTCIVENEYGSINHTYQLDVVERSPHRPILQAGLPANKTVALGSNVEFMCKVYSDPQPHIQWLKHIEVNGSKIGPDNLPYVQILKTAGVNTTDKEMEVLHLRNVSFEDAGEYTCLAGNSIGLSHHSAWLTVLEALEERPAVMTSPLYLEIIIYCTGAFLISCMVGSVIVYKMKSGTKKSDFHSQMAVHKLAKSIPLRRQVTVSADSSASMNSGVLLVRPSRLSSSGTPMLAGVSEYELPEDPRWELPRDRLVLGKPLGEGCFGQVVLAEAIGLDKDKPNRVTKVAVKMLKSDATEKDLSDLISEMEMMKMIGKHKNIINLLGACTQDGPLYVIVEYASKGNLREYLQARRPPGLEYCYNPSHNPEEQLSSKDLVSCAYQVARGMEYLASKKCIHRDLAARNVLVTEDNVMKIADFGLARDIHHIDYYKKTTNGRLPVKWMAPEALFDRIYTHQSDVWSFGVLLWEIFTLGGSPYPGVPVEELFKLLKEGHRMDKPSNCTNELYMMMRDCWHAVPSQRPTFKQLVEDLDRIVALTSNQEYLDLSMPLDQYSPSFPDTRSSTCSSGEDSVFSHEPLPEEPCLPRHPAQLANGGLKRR

[13] = biological target: Fibroblast growth factor receptor 1 (Homo sapiens) (UniProt P11362); details: at 10 µM
[14] = biological target: Fibroblast growth factor receptor 2 (Homo sapiens) (UniProt P21802); details: at 1 µM
Sequence of Fibroblast growth factor receptor 2 (Homo sapiens) (P21802 22-821 limits assumed): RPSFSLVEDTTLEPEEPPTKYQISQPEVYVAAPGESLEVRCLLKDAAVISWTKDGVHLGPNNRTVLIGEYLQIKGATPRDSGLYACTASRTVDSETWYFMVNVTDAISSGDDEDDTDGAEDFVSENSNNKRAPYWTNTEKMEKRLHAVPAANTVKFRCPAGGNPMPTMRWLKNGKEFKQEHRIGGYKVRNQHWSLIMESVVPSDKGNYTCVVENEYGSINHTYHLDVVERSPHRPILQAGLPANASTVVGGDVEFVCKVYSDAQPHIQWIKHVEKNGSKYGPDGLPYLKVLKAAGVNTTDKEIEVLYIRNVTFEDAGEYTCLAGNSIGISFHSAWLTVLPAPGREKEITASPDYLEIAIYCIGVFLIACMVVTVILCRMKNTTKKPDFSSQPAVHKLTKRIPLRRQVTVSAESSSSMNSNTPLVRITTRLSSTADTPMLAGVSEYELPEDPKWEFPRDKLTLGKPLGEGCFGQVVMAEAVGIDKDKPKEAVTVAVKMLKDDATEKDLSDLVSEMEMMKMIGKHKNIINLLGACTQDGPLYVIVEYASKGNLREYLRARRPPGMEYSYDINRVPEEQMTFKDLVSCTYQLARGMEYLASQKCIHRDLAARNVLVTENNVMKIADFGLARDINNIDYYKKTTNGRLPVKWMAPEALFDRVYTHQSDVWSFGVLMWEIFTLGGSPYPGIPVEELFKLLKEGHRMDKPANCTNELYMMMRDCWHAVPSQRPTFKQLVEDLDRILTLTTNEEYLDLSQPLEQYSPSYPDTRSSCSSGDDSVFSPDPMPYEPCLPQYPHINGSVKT

[15] = biological target: Fibroblast growth factor receptor 2 (Homo sapiens) (UniProt P21802); details: at 10 µM
[16] = biological target: Fibroblast growth factor receptor 3 (Homo sapiens) (UniProt P22607); details: at 1 µM
[17] = biological target: Fibroblast growth factor receptor 3 (Homo sapiens) (UniProt P22607); details: at 10 µM
[18] = biological target: Fibroblast growth factor receptor 4 (Homo sapiens) (UniProt P22455); details: at 1 µM
Sequence of Fibroblast growth factor receptor 4 (Homo sapiens) (P22455 22-802 limits assumed): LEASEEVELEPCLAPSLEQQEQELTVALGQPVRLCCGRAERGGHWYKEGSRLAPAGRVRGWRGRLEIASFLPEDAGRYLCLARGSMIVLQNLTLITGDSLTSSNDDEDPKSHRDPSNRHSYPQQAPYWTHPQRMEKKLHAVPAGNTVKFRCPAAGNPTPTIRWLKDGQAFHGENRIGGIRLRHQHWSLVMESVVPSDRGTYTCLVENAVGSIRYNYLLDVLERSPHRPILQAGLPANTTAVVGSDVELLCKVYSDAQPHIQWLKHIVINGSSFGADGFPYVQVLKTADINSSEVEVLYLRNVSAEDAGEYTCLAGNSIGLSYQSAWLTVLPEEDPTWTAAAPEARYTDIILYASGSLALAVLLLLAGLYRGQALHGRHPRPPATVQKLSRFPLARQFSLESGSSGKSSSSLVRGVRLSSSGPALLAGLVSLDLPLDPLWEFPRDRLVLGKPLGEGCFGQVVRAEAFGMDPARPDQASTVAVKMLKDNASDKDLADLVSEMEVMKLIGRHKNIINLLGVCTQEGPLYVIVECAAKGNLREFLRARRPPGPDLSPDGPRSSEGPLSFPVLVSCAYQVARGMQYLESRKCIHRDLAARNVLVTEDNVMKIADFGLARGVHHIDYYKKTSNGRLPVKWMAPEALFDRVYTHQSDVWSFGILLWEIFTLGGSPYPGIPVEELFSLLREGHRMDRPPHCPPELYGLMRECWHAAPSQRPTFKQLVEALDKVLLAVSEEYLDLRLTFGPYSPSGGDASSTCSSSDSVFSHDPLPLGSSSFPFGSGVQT

[19] = biological target: Fibroblast growth factor receptor 4 (Homo sapiens) (UniProt P22455); details: at 10 µM
[20] = biological target: Tyrosine-protein kinase Fer (Homo sapiens) (UniProt P16591); details: at 1 µM

Row | Compound | residual activity [1] | residual activity [2] | residual activity [3] | residual activity [4] | residual activity [5] | residual activity [6] | residual activity [7] | residual activity [8] | residual activity [9] | residual activity [10] | residual activity [11] | residual activity [12] | residual activity [13] | residual activity [14] | residual activity [15] | residual activity [16] | residual activity [17] | residual activity [18] | residual activity [19] | residual activity [20]
1 | O=C1c2ccccc2-[n+]2ccc3c([nH]c4ccccc43)c21 | 85% | 114% | 116% | 100% (inactive) | 96% | 92% | 84% | 69% | 67% | 95% | 90% | 100% | 78% | 107% | 84% | 96% | 114% | 109% | 97% | 92%
2 | O=C(Nc1cccc(Nc2cc(Nc3cccc(C(F)(F)F)c3)ncn2)c1)C1CC1 | 69% | 101% | 99% | 90% (inactive) | 100% | 97% | 82% | 71% | 88% | 130% | 79% | 97% | 58% | 94% | 101% | 112% | 111% | 90% | 90% | 112%
3 | CC[n+]1c(/C=C/N(C)c2ccccc2)n(-c2ccccc2)c2ccc(-c3nc4ccccc4s3)cc21 | 56% | 136% | 129% | 131% (inactive) | 160% | 114% | 159% | 79% | 99% | 144% | 80% | 99% | 55% | 93% | 123% | 105% | 104% | 101% | 84% | 116%
